GAA glycogen mod – alters human alpha-glucosidase cleavage of glycogen; P10253; recombinant GAA, glycogen substrate, Amplex Red glucose oxidase fluorescence; Potency, µM (highest dose often 76.4 µM), usual class: inhibitors; hit rate 0.38% among 300,000; AID 2100;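 also: the screen sought inhibitors and activators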
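Recombinant enzyme (4 nM final) with compounds titrated up to 77 uM and bovine liver glycogen (30 ug) in citrate pH 5.0, 0.01% Tween-20, 37 C 40 min. Released glucose detected by Amplex Red/glucose oxidase (Ex 573/Em 610); AC50 from Hill fits.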
GAA inhib – blocks human lysosomal alpha-glucosidase | P10253 | purified human GAA, 4-MU-alpha-glucoside fluorescence | Potency, µM (series often up to 76.9 µM), hits mostly inhibitors | hit rate 0.005% among 200,000 | AID 1466
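Read-out is 4-methylumbelliferone fluorescence (Ex 365/Em 440 nm) after NaOH/glycine stop at pH 10. Enzyme 4 nM, substrate 400 uM, pH 5.0 citrate buffer, 20 min room temperature; AC50 from Hill-equation concentration-response.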
GLA inh pH 4.5 – blocks human alpha-galactosidase A at pH 4.5. P06280. activity change, negative = inhibition, % at 105 µM. purified enzyme, 4-MU-alpha-Gal fluorescence, pH 4.5. 230,000 tested, under 10 active
Target sequence (P06280 whole entry, looked up): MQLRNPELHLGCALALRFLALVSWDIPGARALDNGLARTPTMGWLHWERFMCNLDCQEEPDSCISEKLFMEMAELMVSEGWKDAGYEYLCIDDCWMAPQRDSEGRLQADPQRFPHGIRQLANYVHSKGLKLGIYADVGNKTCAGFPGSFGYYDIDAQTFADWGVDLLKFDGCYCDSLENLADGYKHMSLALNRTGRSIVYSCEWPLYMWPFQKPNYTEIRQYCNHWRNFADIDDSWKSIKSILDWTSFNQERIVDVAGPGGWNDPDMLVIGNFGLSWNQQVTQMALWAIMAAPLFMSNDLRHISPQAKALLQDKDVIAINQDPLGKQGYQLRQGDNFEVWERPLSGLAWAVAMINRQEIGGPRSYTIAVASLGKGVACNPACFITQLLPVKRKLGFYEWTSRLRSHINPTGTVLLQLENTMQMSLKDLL
N370S GC mod – inhibits or activates N370S mutant glucocerebrosidase | hit rate 0.092% among 330,000 | Potency, µM (highest dose often 59.4 µM), actives largely listed as inhibitors | N370S GC spleen homogenate, 4MU-glucoside fluorescence | P04062
GLA spleen mod – inhibitors or activators of human alpha-galactosidase in spleen homogenate; P06280; human spleen homogenate, 4MU-alpha-Gal fluorescence, 40 min; Potency, µM (highest dose often 80 µM), most hits filed as inhibitors; hit rate 0.008% among 240,000; AID 2107
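Inhibition or activation of alpha-galactosidase in human spleen homogenate is scored by 4-MU fluorescence after 40 min at 37C, pH 5.0, with 1 mM substrate. AC50s come from concentration-response fitted to the Hill equation.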
GAA spleen mod – inhibitors or activators of human alpha-glucosidase in spleen homogenate; Potency, µM (titrated, usually from 79.9 µM), actives largely listed as inhibitors; hit rate 0.006% among 240,000; P10253; human spleen homogenate, 4-MU-alpha-glucoside fluorescence
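AC50 values come from Hill-equation fits of concentration-response data, normalized to no-enzyme and full-activity controls. Enzyme source: 1 ug human spleen homogenate; 1 mM fluorogenic 4-MU glucoside, pH 5.0 citrate buffer, 37 C, 40 min.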
Hits are given with their value; [ ] = remark or other dose. Hits are enriched below; roughly 0.43% of the tested compounds scored in any of these assays. Calls follow the shape of the dose curve; as a rule, active = well fitted curve in the direction sought with a large enough effect; inconclusive = small, poorly fitted or top-dose-only effect, or another doubt; inactive = no such curve, though single readings can be large; an effect the other way counts as inactive or inconclusive.

How did NC(=O)C(=CNc1nc(-c2ccc(Cl)c(Cl)c2)cs1)C(N)=O do in these assays?
GAA glycogen mod: 7.1µM; GLA inh pH 4.5: inactive; N370S GC mod: inactive; GLA spleen mod: inactive; GAA spleen mod: inactive

Results for CC(C)(C)n1nnnc1C(c1ccncc1)N1CCN(c2ccc(O)cc2)CC1 (centres undefined) ?
GAA glycogen mod: 18µM; GAA inhib: inactive; GLA inh pH 4.5: inactive; N370S GC mod: inactive; GLA spleen mod: inactive; GAA spleen mod: inactive

What do the screens show for `O=C1CC(c2ccc(F)cc2)c2c(c3ccccc3[nH]c2=O)O1` (centres undefined)?
GAA glycogen mod: inactive

How did O=c1oc2ccccc2nc1/C=C(\O)c1ccc(Br)cc1 do in these assays?
GAA glycogen mod: inconclusive; GLA inh pH 4.5: inactive; N370S GC mod: inactive; GLA spleen mod: inactive; GAA spleen mod: inactive

Results for N#Cc1ccc(N2CCN(S(=O)(=O)c3ccc4c(c3)CC(=O)N4)CC2)cc1 ?
GAA glycogen mod: 6.5µM

Results for COc1cc(C2C(C#N)=C(N)Oc3n[nH]c(-c4cccs4)c32)cc(OC)c1O (centres undefined) ?
GAA glycogen mod: 18µM; GLA inh pH 4.5: inactive; N370S GC mod: inactive; GLA spleen mod: inactive; GAA spleen mod: inactive

How did Cc1cccc(C=Nc2ccc3c4c(cccc24)CC3)c1O do in these assays?
GAA glycogen mod: 14µM; GAA inhib: inactive; GLA inh pH 4.5: inactive; N370S GC mod: inactive; GLA spleen mod: inactive; GAA spleen mod: inactive

How did O=C1NN(c2ccccc2)C(=O)/C1=C\c1cccc(OC(=O)c2cccs2)c1 do in these assays?
GAA glycogen mod: 20µM; GAA inhib: inactive; GLA inh pH 4.5: inactive; GLA spleen mod: inactive; GAA spleen mod: inactive

What do the screens show for `Cc1ccccc1C1CC(=O)Oc2ccc(O)cc21` (centres undefined)?
GLA inh pH 4.5: inactive; N370S GC mod: inactive; GLA spleen mod: inactive; GAA spleen mod: inactive

What do the screens show for `Cc1c(NC(=O)C(=O)/C=C(\O)c2ccc(Cl)cc2)c(=O)n(-c2ccccc2)n1C`?
GAA glycogen mod: inconclusive; GAA inhib: inactive; GLA inh pH 4.5: inactive; N370S GC mod: inactive; GLA spleen mod: inactive; GAA spleen mod: inactive

What do the screens show for `CCCCOC(=O)c1cc(Cl)c(O)c(OC)c1`?
GAA glycogen mod: inactive; GAA inhib: inactive; GLA inh pH 4.5: inactive; N370S GC mod: inactive; GLA spleen mod: inactive; GAA spleen mod: inactive

How did C#CCOCCOCCOCCNc1nc(N2CCN(C(=O)CCCCCCCCCCNC(=O)[C@H](CCCCN)n3cc(C[C@@H](C)CC)nn3)CC2)nc(N2CCN(C(=O)CCCCCCCCCCNC(=O)[C@H](CCCN=C(N)N)n3cc(C[C@@H](C)CC)nn3)CC2)n1 do in these assays?
N370S GC mod: 6.3µM

How did Cc1ccc(C(C(=O)NC(C)(C)C)N(Cc2ccco2)C(=O)Cn2nnc(-c3cccs3)n2)cc1 (centres undefined) do in these assays?
GAA glycogen mod: inactive; GAA inhib: inactive; GLA inh pH 4.5: inactive; N370S GC mod: inactive; GLA spleen mod: inactive; GAA spleen mod: inactive

How did CC(C)[C@@H](OCc1ccccc1)[C@H](C)/C=N\O[C@@H](C)c1cn([C@H](CO)Cc2ccccc2)nn1 do in these assays?
N370S GC mod: inactive[12.8 µM]; GLA spleen mod: inactive[17.5 µM]; GAA spleen mod: inactive[17.4 µM]

How did CCN(C(=O)CN1CCC(C)CC1)c1c(N)n(Cc2ccccc2)c(=O)[nH]c1=O do in these assays?
N370S GC mod: inactive

Results for COc1ccc(C(=O)N2CCN(Cc3cc(OC)c(O)c(OC)c3)CC2)cc1OC ?
GAA glycogen mod: 20µM; GAA inhib: inactive; GLA inh pH 4.5: inactive; N370S GC mod: inactive; GLA spleen mod: inactive; GAA spleen mod: inactive

What do the screens show for `Oc1ccc(C2=Nn3c(nnc3-c3ccco3)SC2)cc1O`?
GAA glycogen mod: 15.8µM; GAA inhib: inactive; GLA inh pH 4.5: inactive; N370S GC mod: inactive; GLA spleen mod: inactive; GAA spleen mod: inactive

How did CC(=O)N=c1sc2ccccc2n1C do in these assays?
GAA glycogen mod: inactive; GAA inhib: inactive; GLA inh pH 4.5: inactive; N370S GC mod: inactive; GLA spleen mod: inactive; GAA spleen mod: inactive

How did [O-][n+]1onc2c1CCC1N(O)C(c3ccccc3)CC21O (centres undefined) do in these assays?
GAA glycogen mod: 28µM; GAA inhib: inactive; GLA inh pH 4.5: inactive; N370S GC mod: inactive; GLA spleen mod: inactive; GAA spleen mod: inactive

Results for C[C@@H]1O[C@H](O[C@@H]2C(O)[C@H](O)[C@@H](CO)O[C@H]2Oc2cc(O)c3c(=O)cc(-c4ccc(O)cc4)oc3c2)[C@H](O)[C@H](O)[C@H]1O (some centres undefined) ?
N370S GC mod: inactive; GLA spleen mod: inactive; GAA spleen mod: inactive

How did C=C(C)c1cccc(C(C)(C)NC(=O)Nc2ccc(C(N)=O)cc2)c1 do in these assays?
GAA glycogen mod: inactive; GAA inhib: inactive; GLA inh pH 4.5: inactive; N370S GC mod: inactive; GLA spleen mod: inactive; GAA spleen mod: inactive

Compound activity: PubChem, National Center for Advancing Translational Sciences (NCATS)
